Laboratory results published in PubChem BioAssay AID687014 (The Scripps Research Institute Molecular Screening Center, 2013).
Among all 370,000 compounds or so, about 6,800 (1.8%) were called active. This is one part of a sample in which actives are shown more often than they occur.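 The calls were made as follows: active = activation above a cutoff set at the mean of all screened compounds plus 3 SD (cut at about 10% in these data); inactive = the rest.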

system: Nuclear hormone receptor DAF-12 (Heterodera glycines), GAL4 fusion; assay: hgDAF-12 GAL4 fusion reporter activation – cell-based, luminescence, HEK293, UAS-luciferase, primary screen (AID 687014); details: HEK293 GAL4-hgDAF12 UAS-luciferase reporter, agonist luminescence; at 6.8 µM; stronger effect = higher value; normalized to butyrate control;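 also: 0% = DMSO wells and 100% = sodium butyrate wells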

| Compound | activation |
| --- | --- |
| COc1cc(OC)cc(-c2nc(=S)n3ccsc3n2)c1 | 2.26% (inactive) |
| O=C(N[C@H](C(=O)N1CCC[C@H]1C(=O)NCCc1ccccc1Cl)c1ccccc1)c1ccccc1 | -3.35% (inactive) |
| Cn1c(=NC(=O)c2ccco2)sc2cccc(F)c21 | 20.1% (active) |
| O=C(Nc1cccc(C(=O)O)c1)/C(=C\c1ccccc1)NC(=O)c1ccc(Br)o1 | 1.1% (inactive) |
| COC(=O)C1=C(C)N(Cc2ccccc2C(F)(F)F)C(=NCC2CC2)NC1c1cccc(Cl)c1 (stereo not given) | 4.82% (inactive) |
| Cc1cc(NC(=O)CSc2nnnn2-c2ccc(F)cc2)no1 | 1.39% (inactive) |
| Cc1ccsc1C(=O)NC1CCCCC1C (stereo not given) | -0.72% (inactive) |
| CC1CCN(C(=O)c2ncn3c2C(=O)N[C@@H](C)C3)CC1 | 0.1% (inactive) |
| Cn1c(SCC(=O)NC2CCCCC2)nnc1-c1cc2ccccc2o1 | 4.2% (inactive) |
| Cc1cccc(NC(=S)NC(=O)c2ccc(Br)o2)c1 | 15.4% (active) |
| O=C(CSC1CC(=O)N(CCc2ccccc2)C1=O)Nc1ccc(Cl)cc1 (stereo not given) | 3.22% (inactive) |
| CC(Sc1nc2cc(Cl)ccc2s1)C(=O)Nc1ccc2c(c1)OCO2 (stereo not given) | 7.08% (inactive) |
| CSc1nc2nc3c(c(=O)n2[nH]1)CCC3 | -0.35% (inactive) |
| O=C(NCCC1=CCCCC1)c1ccc(-n2cncn2)cc1 | 11.6% (active) |
| COC(=O)c1ccc(-c2noc(CN(Cc3ccccn3)CC3CCCO3)n2)cc1 (stereo not given) | 1.07% (inactive) |
| CC(=O)c1cccc(NC(=O)[C@@H](NC(N)=O)C(C)C)c1 | -2.72% (inactive) |
| O=C(COC(=O)CNC(=O)c1ccccc1F)NCC(F)(F)F | -2.85% (inactive) |
| O=C(O)C1CCCN1S(=O)(=O)c1ccc(Br)cc1 (stereo not given) | 0.88% (inactive) |
| CC(C)C(=O)Nc1ccc2c(c1)oc1ccccc12 | 12.2% (active) |
| COc1cccc(N2CCN(CC(=O)N(C)Cc3ccc(F)cc3)CC2)c1 | 2.78% (inactive) |

| Compound | activation |
| --- | --- |
| Clc1ccc(-n2c(COc3ccccc3)nnc2SCc2nc3ccccc3[nH]2)cc1 | 0.78% (inactive) |
| COc1cc(/C=C/C(=O)O)cc(S(=O)(=O)Nc2ccccc2SC)c1OC | 1.71% (inactive) |
| Cc1cc(Cl)ccc1-c1nc(NCCN(C)C)nc2ccsc12 | 1.09% (inactive) |
| COc1cccc(NC(=O)CSc2nccn(-c3ccc4c(c3)OCCO4)c2=O)c1 | 0.16% (inactive) |
| Cc1ccc(C(=O)Nc2ccc3c(c2)OCCO3)cc1S(=O)(=O)N1CCOCC1 | 11% (active) |
| O=C(Nc1ccccc1Cl)/C(Cl)=C(\Cl)S(=O)c1ccccc1 (stereo not given) | -20.1% (inactive) |
| COc1ccc(/C=C2\CC3(OC(C)=O)CCCN2C3)cc1 (stereo not given) | -5.68% (inactive) |
| Cc1noc(C)c1NC(=O)Nc1ccc2c(c1)C(=O)N([C@H](C)CO)C[C@H](C)[C@H](CN(C)Cc1ccncc1)OCCCC[C@@H](C)O2 | 2.01% (inactive) |
| Cc1cc(Br)cn2c(Cc3ccccc3C(F)(F)F)c(-c3ccc(C#N)cc3)nc12 | -0.23% (inactive) |
| COC(=O)c1c(C(=O)OC)c(-c2cccc(C)c2)n2c1CS(=O)C2 (stereo not given) | 2.79% (inactive) |
| Cc1ccnc(-n2sc3ccccc3c2=O)n1 | 4.36% (inactive) |
| O=c1[nH]c(CCl)nc2cc(-c3ccc(Cl)cc3)sc12 | 12.9% (active) |
| O=c1c2cc([N+](=O)[O-])ccc2nc2n1CCC2 | -2.97% (inactive) |
| Cc1nn(-c2ccc([N+](=O)[O-])cc2)c(N)c1-c1ccccc1 | 16.8% (active) |
| Cc1ccc(OCCOc2cccc(/C=N/NC(N)=O)c2)cc1 | 5.18% (inactive) |
| CCCCNC(=O)C[C@H]1C[C@@]2(C(=O)OC)C(=C[C@H](COCc3ccccc3)O[C@@H]2C)N(Cc2ccc(Cl)cc2Cl)C1=O | 0.35% (inactive) |
| CCOC(=O)C1CCN(C(=O)C(C)(C)NC(=O)Nc2ccc(F)c(F)c2)CC1 | -0.28% (inactive) |
| Cc1ccc(NN=C2C(=O)OC(C)(C)OC2=O)c(C)c1 | 11.5% (active) |
| CC(C)(C)c1cnnn1-c1ccc([N+](=O)[O-])cc1 | -1.27% (inactive) |
| COc1ccc(NC(=O)c2ccc(OC)cc2)cc1 | 14.9% (active) |

| Compound | activation |
| --- | --- |
| Cc1ccccc1C(=O)N[C@H](C(=O)N1CCC[C@H]1C(=O)NCc1ccccc1)C(C)C | -1.35% (inactive) |
| O=C(CNC(=O)c1ccc2ccccc2c1)Nc1ncccc1O | 4.2% (inactive) |
| CN1CCN(c2ccc(NC(=O)c3ccccc3)cc2)CC1 | 10.5% (active) |
| CCCCOCCCNC(=O)C[C@H]1C[C@@]2(C(=O)OC)C(=C[C@H](C(C)(C)C)O[C@@H]2C)N(CCc2ccc(OC)c(OC)c2)C1=O | -0.02% (inactive) |
| O=C(CCl)NC1CCCCN(Cc2cccc(C(F)(F)F)c2)C1=O (stereo not given) | -7.36% (inactive) |
| c1ccc2c(c1)nnn2-c1ccncc1 | 0.89% (inactive) |
| O=C(CSCc1ccccc1)N1CCc2ccccc21 | 17.5% (active) |
| O=C(Nc1ccc(S(=O)(=O)N2CCCC2)cc1Cl)C1=COCCO1 | -1.4% (inactive) |
| O=C(NCc1ccco1)C1CCCN(S(=O)(=O)c2ccc(Cl)s2)C1 (stereo not given) | 2.01% (inactive) |
| CC(=O)Nc1cccc(C(=O)OCN2C(=O)c3ccccc3C2=O)c1 | -0.37% (inactive) |
| CC(=O)Nc1cnc(-c2ccc(O)cc2C)cn1 | 0.71% (inactive) |
| O=C(NC1CCCCN(Cc2ccc(Cl)cc2)C1=O)c1ccc(Br)cc1 (stereo not given) | -3.05% (inactive) |
| O=[N+]([O-])c1ccc2c(c1)C(O)n1nc(-c3ccccc3)nc1S2 (stereo not given) | -1.58% (inactive) |
| COc1ccc(CSc2nnc(SCC(=O)Nc3ccccc3C(F)(F)F)s2)cc1 | -0.44% (inactive) |
| O=C1NC[C@@H](Cc2ccc(O)cc2)N(CCc2cccc(F)c2)C1=O | 18.6% (active) |
| O=C(NCCCc1ccccc1)[C@H](Cc1ccccc1)NC1(C(=O)NCCc2c[nH]c3ccccc23)CCC1 | -3.84% (inactive) |
| CCCCSc1nnc(-c2ccc(C)cc2)o1 | 8.59% (inactive) |
| O=C(CSc1nnc(COc2ccccc2)n1Cc1ccco1)c1ccc2ccccc2c1 | -0.51% (inactive) |
| COc1cccc(NC(=O)CN(C)C(=O)CSC(=S)N2CCCC2)c1 | 2.56% (inactive) |
| CC1C/C(=N/NC(=O)c2cccs2)CC(C)(C)C1 (stereo not given) | 14% (active) |
